Screening data from PubChem BioAssay.
MmCpn inh = M. maripaludis TRiC chaperonin inhibition; purified Mm-Cpn ATPase, ADP Transcreener TR-FRET; Potency, µM (doses to about 76.9 µM), usual class: inhibitors; hit rate 0.031% among 330,000; AID 504842; also: nearly all actives have a fitted effect of over 80% in size
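ATPase read-out: TR-FRET ADP immunoassay (anti-ADP Eu cryptate vs ADP-d2), ex 320 nm, em 590/665 nm; signal drops as ADP forms. Enzyme 25 nM, ATP 10 uM, 30 min at 37°C after 10 min compound preincubation.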
p53 reactivator = restores transcriptional activity of mutant p53 | H1299 p53-A138V BP100-luciferase reporter, luminescence, 24 h | Potency, µM (series often up to 92.2 µM), most hits filed as activators | hit rate 0.063% among 320,000 | AID 504706; also: nearly all actives have a fitted effect of over 45% in size
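H1299 (p53-null), stable ts p53-A138V + BP100-Luc; 1000 cells/well, Opti-MEM/10% FBS; cpd 4 pt, 1:5; 24 h, 37 deg C, 5% CO2; detection reagent 10 min RT; luminescence.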
Eya2 inh = blocks the phosphatase activity of human Eya2 | O00167 | recombinant Eya2, OMFP fluorescence dephosphorylation (OMFP is methylfluorescein phosphate) | Potency, µM (top dose mostly 76.9 µM), usual class: inhibitors | hit rate 0.006% among 330,000 | AID 488837
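Eya2 (0.2 uM) preincubated 10 min at ambient with compound, then OMFP substrate added at 50 uM; 10 min reaction in 50 mM HEPES pH 7.5, 50 mM NaCl, 5 uM MgCl2, 0.05% BSA, 1 mM DTT. Fluorescence read at Ex 485/Em 525 nm.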
USP2a inh = blocks human ubiquitin-specific protease USP2a; USP2 core, Ub-CHOP2 coupled fluorogenic reporter, 485/531; Potency, µM (doses to about 38.3 µM), hits mostly inhibitors; hit rate 0.01% among 330,000; AID 463254
Target sequence (O75604 whole entry, looked up): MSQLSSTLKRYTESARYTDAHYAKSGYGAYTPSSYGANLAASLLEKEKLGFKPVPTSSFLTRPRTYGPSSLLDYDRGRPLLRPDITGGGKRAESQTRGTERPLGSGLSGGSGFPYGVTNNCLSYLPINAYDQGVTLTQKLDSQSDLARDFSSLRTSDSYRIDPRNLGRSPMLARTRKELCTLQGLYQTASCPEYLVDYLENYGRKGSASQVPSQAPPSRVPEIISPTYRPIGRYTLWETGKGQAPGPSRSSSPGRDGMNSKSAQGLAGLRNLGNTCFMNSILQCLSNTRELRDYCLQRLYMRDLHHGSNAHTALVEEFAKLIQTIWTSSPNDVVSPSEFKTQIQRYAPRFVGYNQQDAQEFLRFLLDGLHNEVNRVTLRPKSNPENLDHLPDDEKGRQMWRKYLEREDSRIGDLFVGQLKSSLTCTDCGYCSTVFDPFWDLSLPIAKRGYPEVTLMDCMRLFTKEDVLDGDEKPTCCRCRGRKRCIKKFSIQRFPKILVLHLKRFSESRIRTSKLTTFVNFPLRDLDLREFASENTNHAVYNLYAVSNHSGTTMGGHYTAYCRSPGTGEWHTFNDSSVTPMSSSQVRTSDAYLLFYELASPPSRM
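Deubiquitinase activity read as fluorescence (485/531 nm) after Ub-CHOP2 cleavage activates the enterokinase reporter on its substrate; USP2 core 10nM, Ub-CHOP2 and substrate 25nM each, 30min compound preincubation then 60min RT; data normalized to NEM, curves fitted.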
ClpP mod = qHTS Assay for Activators of ClpP; hit rate 1.9% among 340,000; purified B. subtilis ClpP, FRET peptide cleavage, 20 min; Potency, µM (top dose mostly 57.5 µM); active = well fitted falling curve with a large enough effect; inconclusive = small, poorly fitted or top-dose-only effect; inactive = no such curve, though single readings can be large or run the other way; also: the source files actives as falling curves though it sought activators and does not explain the sign; nearly all actives have a fitted effect of over 65% in size
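ClpP 10 microg/mL final, pH 8 Tris/KCl buffer with BSA, glycerol, Tween-20; compound pinned in; FRET-FV substrate; RT 20 min; Ex320/Em430; ΔFRET vs ADEP 5.8 microM, DMSO, no enzyme.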
a7 integrin act = activators of alpha7 integrin expression for muscular dystrophy | hit rate 0.064% among 350,000 | alpha7betagal myoblasts, beta-gal FDG fluorescence, 48 h | Potency, µM (highest dose often 38.3 µM), actives largely listed as activators; also: nearly all actives have a fitted effect of over 60% in size
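Alpha7betagal+/- myoblasts (passage 13) were plated 16-24 hr, then exposed to compounds (1:260 dilution of DMSO stock) for 48 hours at 37C. After MPER lysis, β-galactosidase reporter activity was read as FDG fluorescence (ex 480/em 540) after 30 minutes.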
Of the large screens only hits and unclear results are named; the others gave an inactive call. Only a selection was taken, and hits are over-represented in it overall. Unless noted, calls follow the shape of the dose curve; as a rule, active = well fitted curve in the direction sought with a large enough effect; inconclusive = small, poorly fitted or top-dose-only effect, or another doubt; inactive = no such curve, though single readings can be large; an effect the other way counts as inactive or inconclusive.

COc1cc(C2Nc3ccccc3C(=O)N2c2ccccc2OC)ccc1O (centres undefined)	ClpP mod 31.6µM
O=S(=O)(c1ccc(Cl)cc1)N1CCN(c2nc(Nc3cc(Cl)ccc3O)nc3ccccc23)CC1	none (no result: MmCpn inh, p53 reactivator, Eya2 inh, USP2a inh, a7 integrin act)
CCCOc1ccccc1C1C(C(=O)OC)=CN(C(C)C)C=C1C(=O)OC	ClpP mod 15.8µM
Cc1ccc(NC(=O)Cn2c(=O)n(Cc3ccco3)c(=O)c3oc4ccccc4c32)cc1C	none (no result: MmCpn inh, p53 reactivator, Eya2 inh, USP2a inh, a7 integrin act)
COc1ccc(N2C(=O)c3ccccc3NC2c2ccc(OC)c(CSc3ccccn3)c2)cc1 (centres undefined)	MmCpn inh inconclusive, ClpP mod 25.1µM
CC(SC1=NS(=O)(=O)c2ccccc21)C(=O)O (centres undefined)	none (no result: MmCpn inh, p53 reactivator, Eya2 inh, USP2a inh, a7 integrin act)
COc1ccc(C2Nc3ccccc3C(=O)N2Cc2ccccc2)cc1COc1ccccn1 (centres undefined)	ClpP mod 25.1µM
O=C(NCCCN1CCOCC1)c1cc2c(=O)[nH]c3ccccc3c2s1	none
COc1cc(CN2CCNC(=O)C2CC(=O)O)cc(OC)c1 (centres undefined)	none (no result: ClpP mod)
CC1=CC(=C(c2ccc(N)cc2)c2ccc(N)cc2)C=CC1=N	none (no result: MmCpn inh, p53 reactivator, Eya2 inh, USP2a inh, a7 integrin act)
COc1ccc(C2Nc3ccccc3C(=O)N2Cc2ccccc2)cc1COc1ccccc1F (centres undefined)	none (no result: MmCpn inh, p53 reactivator, Eya2 inh, USP2a inh, a7 integrin act)
C=CCNC(=O)COc1ccc(S(=O)(=O)Nc2ccc(OCC)cc2)cc1	ClpP mod 12.6µM
COc1ccc(Br)cc1S(=O)(=O)Nc1cc(-c2cn3ccccc3n2)ccc1C	ClpP mod 17.8µM (no result: MmCpn inh, p53 reactivator, Eya2 inh, USP2a inh, a7 integrin act)
CC(C)Cn1cc(C(=O)NCC2CCCO2)c2c3ccccc3n(C)c2c1=O (centres undefined)	ClpP mod 15.8µM
CCCCC(=O)NC(=S)Nc1cccc(NC(=O)c2ccco2)c1	ClpP mod 25.1µM
CNC(=O)C1CCCN(c2nnc(C)c3c(C)n(-c4ccccc4)nc23)C1 (centres undefined)	none (no result: MmCpn inh, p53 reactivator, Eya2 inh, USP2a inh, a7 integrin act)
CN(C)c1cccc(-c2nnc(SCC(=O)NCc3ccco3)n2C)c1	none (no result: MmCpn inh, p53 reactivator, Eya2 inh, USP2a inh, a7 integrin act)
COc1cccc(/C=C2/SC(=S)N(CC(=O)Nc3nccs3)C2=O)c1	none (no result: MmCpn inh, p53 reactivator, Eya2 inh, USP2a inh, a7 integrin act)
CN(C)c1ccc(C2C=C(c3ccc(Cl)cc3OC(F)F)Nc3ncnn32)cc1 (centres undefined)	none
COc1ccc(NC(=O)c2ccco2)cc1NC(=O)c1cccc(C)c1OC	none (no result: MmCpn inh, p53 reactivator, Eya2 inh, USP2a inh, a7 integrin act)
Cc1ccc2[nH]c(=O)c(CN(CCc3ccccc3)C(c3nnnn3Cc3ccco3)C(C)C)cc2c1 (centres undefined)	none (no result: ClpP mod)
COC(=O)C1=CN(c2cc(C)cc(C)c2)C=C(C(=O)OC)C1c1cccc(F)c1	none
CSc1ccc(CNc2cccc3ccccc23)cc1	ClpP mod 28µM
O=C(CNC(=O)C1CCCCC1)OCCOc1ccccc1	none (no result: MmCpn inh, p53 reactivator, Eya2 inh, USP2a inh, a7 integrin act)
N#Cc1ncc(-c2ccc3c(c2)OCCOCCOCCOCCOCCO3)nc1C#N	ClpP mod 31.6µM
Oc1c(C(Nc2cccnc2)c2ccccc2F)ccc2cccnc12 (centres undefined)	none (no result: MmCpn inh, p53 reactivator, Eya2 inh, USP2a inh, a7 integrin act)
CCC(c1nnnn1Cc1ccc(OC)cc1)N(CCCO)Cc1cc2cc3c(cc2[nH]c1=O)OCO3 (centres undefined)	ClpP mod 22.4µM
CCOC(=O)N/N=C/c1cn(CCCOc2ccccc2)c2ccccc12	ClpP mod 28µM
COC(=O)C1=CN(C(C)C)C=C(C(=O)OC)C1c1cccc(OC)c1	none
CCCOc1ccc(-c2nc(C#N)c(N3CCN(C)CC3)o2)cc1	ClpP mod 31.6µM
CCOc1cc(C(=O)OCc2cc(=O)n3nc(C4CC4)sc3n2)cc(OCC)c1OCC	none (no result: MmCpn inh, p53 reactivator, Eya2 inh, USP2a inh, a7 integrin act)
COc1cc2nc(N3CCOCC3)nc(NC3CCN(Cc4ccccc4)CC3)c2cc1OC	none (no result: MmCpn inh, p53 reactivator, Eya2 inh, USP2a inh, a7 integrin act)
COc1ccc(CCNC(=O)c2cnc3sc(N4CCOCC4)nn3c2=O)cc1	ClpP mod 28µM (no result: MmCpn inh, p53 reactivator, Eya2 inh, USP2a inh, a7 integrin act)
COC(=O)c1sccc1-c1ccc(/C=N/OCc2c(Cl)cccc2Cl)o1	ClpP mod 5.01µM
Cc1ccc2c(c1)c1c(n2C)-c2[nH]ncc2CC1	ClpP mod 13µM
O=C(NCc1ccccc1)N1CCn2c(nc3ccccc32)C1	ClpP mod 31.6µM
COc1cc(/C=N/Nc2nc3c(c(=O)n(C)c(=O)n3C)n2Cc2ccccc2)ccc1OC(=O)c1ccco1	ClpP mod 31.6µM
CC1(C)CC(=O)C2=C(C1)c1c(ccc3ccccc13)NC2c1ccc(Br)o1 (centres undefined)	ClpP mod 13µM
